Measured values published in PubChem BioAssay AID1053175 (ICCB-Longwood Screening Facility, Harvard Medical School, 2014).
Several values for one entry are separate records, joined by “and”; a condition that tells them apart may be missing. Equal values may be shown once. The whole screen tested about 330,000 compounds, of which about 700 (0.21%) were called active.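 How the source made its calls: active means OD600 absorbance below the run mean of sample wells minus 3.6 SD, in any replicate (cut at about 0.56 in these data); inactive means the rest.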 Shown is part of a subset that was picked to be rich in actives. Where a structure was tested more than once in an assay, its records may differ in their call.

Assay: antibacterial activity against Escherichia coli – OD600, primary screen (AID 1053175)
Details: Escherichia coli growth, OD600, 23 h; stronger effect = lower value
With `COc1ccc(C)cc1NC(=O)CCC(=O)Nc1nnc(C(F)(F)F)s1` the OD600 absorbance was 0.73 (inactive). For `O=C(NNC(=O)C1CCCC1)c1ccc(F)cc1`, the OD600 absorbance was 0.706 (inactive). For `Cc1ccc(C(=O)N2C3CN(C)C(=O)[C@@]2(Cc2ccccc2)C2C(=O)N(C)C(=O)C32)cc1` (stereo partly specified), the OD600 absorbance was 0.672 (inactive). For `CCOC1OC(C(=O)N2CCN(Cc3ccc4c(c3)OCO4)CC2)=CC(c2ccc(Br)cc2)C1CCCO` (stereo unspecified), the OD600 absorbance was 0.677 (inactive) and 0.735 (inactive). With `CC(C)=CCC[C@](C)(OC1OC(COC2OCC(O)C(O)C2O)C(O)C(O)C1O)C1CC[C@]2(C)C1C(O)CC1[C@@]3(C)CCC(OC4OC(CO)C(O)C(O)C4O)C(C)(C)C3CC[C@]12C` (stereo partly specified) the OD600 absorbance was 0.621 (inactive). With `CCOC1OC(C(N)=O)=CC(c2ccccc2)C1CCCO` (stereo unspecified) the OD600 absorbance was 0.702 (inactive) and 0.686 (inactive). In the case of `CCn1cc(S(=O)(=O)c2cccc(C)c2)c(=O)c2cc(F)c(N3CCN(C)CC3)cc21`, the OD600 absorbance is reported as 0.662 (inactive). For `CC(=NNC(=O)c1c[nH]c2ccccc12)c1ccccn1`, the OD600 absorbance was 0.586 (inactive). With `Cc1ccc2cc(C=NNC(=O)[C@@H]3CCCN3)c(Cl)nc2c1` the OD600 absorbance was 0.699 (inactive). With `CC=C(C)C(=O)NCCN1C2=NCC(C)N2CC1Cc1ccc(O)cc1` (stereo unspecified) the OD600 absorbance was 0.694 (inactive). For `CC(Oc1ccccc1)C(=O)NN=Cc1ccccn1` (stereo unspecified), the OD600 absorbance was 0.654 (inactive). With `CCOC(=O)C1C2COc3cc(OC)ccc3C2N2C(=O)CN(Cc3ccc(C)cc3)C(=O)[C@@]12C` (stereo partly specified) the OD600 absorbance was 0.699 (inactive). For `Cc1ccc(CN2CCN(CC(=O)NN=Cc3ccc(C)o3)CC2)cc1`, the OD600 absorbance was 0.613 (inactive). With `O=C(Nc1nnc(C2COc3ccccc3O2)o1)c1ccc(F)cc1` (stereo unspecified) the OD600 absorbance was 0.346 (active). With `CC(C)(C)N1C(=O)C2C(c3ccc(Br)cc3)N3C(=O)N(c4ccccc4)C(=O)[C@@]3(Cc3ccccc3)C2C1=O` (stereo partly specified) the OD600 absorbance was 0.71 (inactive). With `COc1cc(C(C)=NNC(=O)c2cccc(S(=O)(=O)N3CCCC3)c2)cc(OC)c1OC` the OD600 absorbance was 0.705 (inactive). In the case of `O=C(NN=Cc1cccc2ccccc12)c1cccnc1`, the OD600 absorbance is reported as 0.676 (inactive). In the case of `O=C(NN=Cc1ccc(O)cc1)c1ccc(COc2cc(Cl)ccc2Cl)o1`, the OD600 absorbance is reported as 0.778 (inactive). For `CC(/C=C/c1ccccc1)=NNc1nc(C)cc(C)n1`, the OD600 absorbance was 0.667 (inactive). With `CC1CN(C(C)CO)C(=O)c2cc(NC(=O)Cn3cnnn3)ccc2OC1CN(C)Cc1ccc(Cl)c(Cl)c1` (stereo unspecified) the OD600 absorbance was 0.734 (inactive). With `CC(=NNC(=O)C1CC1)c1ccc(NC(=O)c2ccc(Br)o2)cc1` the OD600 absorbance was 0.697 (inactive). For `CCN=c1scc(C)n1N=Cc1ccsc1`, the OD600 absorbance was 0.697 (inactive). In the case of `Cc1nn(-c2ccccc2)c(C)c1C=Nn1c(-c2ccccc2Br)n[nH]c1=S`, the OD600 absorbance is reported as 0.624 (inactive). In the case of `O=C(CN1CCN(c2ccc(F)cc2)CC1)Nc1ccccc1`, the OD600 absorbance is reported as 0.673 (inactive). For `O=C(CCNS(=O)(=O)c1ccc(Br)cc1)NCC1CCCO1` (stereo unspecified), the OD600 absorbance was 0.66 (inactive). In the case of `O=C(CNC(c1ccccc1)c1ccccc1)Nc1ccc(F)cc1`, the OD600 absorbance is reported as 0.694 (inactive). With `CCSc1nsc(NC(=O)Nc2cccc(C(C)=O)c2)n1` the OD600 absorbance was 0.575 (inactive). In the case of `COc1cccc(C=NNC(=O)CSc2cccc3cccnc23)c1`, the OD600 absorbance is reported as 0.635 (inactive). In the case of `COc1ccc(C=NNC(=O)c2ccccc2[N+](=O)[O-])cc1CN1CCc2cc(OC)c(OC)cc2C1C` (stereo unspecified), the OD600 absorbance is reported as 0.712 (inactive). For `CCCN1CCn2c3c(c4cc(Br)ccc42)CCCC31` (stereo unspecified), the OD600 absorbance was 0.655 (inactive). With `CC(=NNC(=O)CCc1ccc(S(=O)(=O)N2CCOCC2)cc1)c1ccc(OC(F)F)cc1` the OD600 absorbance was 0.715 (inactive). In the case of `COc1ccccc1NC(=S)N1CCN(c2ccc(F)cc2)CC1`, the OD600 absorbance is reported as 0.68 (inactive). For `O=C(COC(=O)c1ccc(F)cc1)NCC1COc2ccccc2O1` (stereo unspecified), the OD600 absorbance was 0.688 (inactive). For `CCCSc1ccc(C2N[C@@](CC(C)C)(C(=O)OC)C3C(=O)N(CC)C(=O)C23)cc1` (stereo partly specified), the OD600 absorbance was 0.649 (inactive). With `CCN1C(Nc2ccccc2)=NCC1CC(C)C` (stereo unspecified) the OD600 absorbance was 0.698 (inactive). With `CCc1c(Nc2ccccc2Cl)nc(N)[nH]c1=O` the OD600 absorbance was 0.475 (active). In the case of `COc1cc(C=NNC(=O)NC23CC4CC(CC(C4)C2)C3)ccc1OCC(N)=O`, the OD600 absorbance is reported as 0.652 (inactive). In the case of `CC(C(=O)N1CCNCC1)n1cc(CCC(=O)O)nn1` (stereo unspecified), the OD600 absorbance is reported as 0.694 (inactive). For `CC(C)(C)C(COc1ccccc1[N+](=O)[O-])=NO`, the OD600 absorbance was 0.627 (inactive). For `O=C(NCC(F)(F)F)Nc1nnc(C(F)(F)F)s1`, the OD600 absorbance was 0.494 (active). For `Cc1nc2ccccn2c1C(=O)NN=Cc1ccc2c(c1)OCO2`, the OD600 absorbance was 0.657 (inactive). For `Cc1ccc(-c2nn(-c3ccccc3)cc2C(=O)NC2CCC(O)CC2)cc1` (stereo unspecified), the OD600 absorbance was 0.658 (inactive). With `CC(=O)Nc1ccc(C(C)=NNC(=O)c2ccc(-c3ccccc3)cc2)cc1` the OD600 absorbance was 0.685 (inactive). In the case of `CC(C)CC(CSc1ccccc1)N1CCN(C)CCC1=O` (stereo unspecified), the OD600 absorbance is reported as 0.708 (inactive). In the case of `CC(=NNC(=O)c1ccncc1)c1cc2ccccc2o1`, the OD600 absorbance is reported as 0.717 (inactive). In the case of `OCC1(CCOc2ccccc2)CCN(Cc2cn[nH]c2-c2ccccc2)CC1`, the OD600 absorbance is reported as 0.675 (inactive). For `CC(=O)Oc1ccc(C(C)=NN2CCN(Cc3ccc(Cl)cc3)CC2)cc1`, the OD600 absorbance was 0.707 (inactive). For `C#CCNC(=O)C1=CC(c2coc3ccccc3c2=O)CC(OCc2ccc(CO)cc2)O1` (stereo unspecified), the OD600 absorbance was 0.691 (inactive) and 0.72 (inactive). For `CCc1ccc(NC(=O)CC(C)=NNC(=O)OCc2ccc(OC)cc2)cc1`, the OD600 absorbance was 0.657 (inactive). For `CC1COc2ccccc2N1C(=O)c1ccc(F)cc1` (stereo unspecified), the OD600 absorbance was 0.65 (inactive). For `O=C(O)C1=CC(c2ccc(Br)cc2)CC(OCc2ccc(CO)cc2)O1` (stereo unspecified), the OD600 absorbance was 0.678 (inactive) and 0.676 (inactive). For `CC(NCC(=O)Nc1cc(Cl)cc(Cl)c1)c1ccccc1` (stereo unspecified), the OD600 absorbance was 0.522 (active). With `COc1cc(C=Nn2cnnc2)ccc1OCCOc1ccccc1` the OD600 absorbance was 0.782 (inactive). In the case of `Cc1ccc(NC(=O)C=NOCC(=O)NCc2ccccc2Cl)cc1`, the OD600 absorbance is reported as 0.705 (inactive). For `OCCCNc1nc(-c2ccccc2)c2cc(Cl)ccc2n1`, the OD600 absorbance was 0.647 (inactive). With `CCCOc1ccc(CNC(=S)NN=Cc2ccc([N+](=O)[O-])cc2)cc1` the OD600 absorbance was 0.66 (inactive). In the case of `CCc1ccc(-c2nn(-c3ccccc3C)cc2C(=O)N2CCN(C3CCS(=O)(=O)C3)CC2)cc1` (stereo unspecified), the OD600 absorbance is reported as 0.66 (inactive). For `NC(CCCN1CCCCC1)=NO`, the OD600 absorbance was 0.705 (inactive). With `Cc1cc(C(=O)NN=Cc2cccc3ccccc23)c(C)o1` the OD600 absorbance was 0.686 (inactive). For `Cc1c(C(=O)NC(C)C2CC3CCC2C3)cccc1[N+](=O)[O-]` (stereo unspecified), the OD600 absorbance was 0.695 (inactive). For `O=C(C=Cc1cccs1)N1CCC2(CC1)Oc1ccc(F)cc1C(=O)C21CC(c2ccccc2)=NO1` (stereo unspecified), the OD600 absorbance was 0.718 (inactive). With `COc1cc(NS(=O)(=O)c2ccc(NC(=O)c3ccc([N+](=O)[O-])cc3)cc2)ncn1` the OD600 absorbance was 0.659 (inactive). In the case of `[N-]=[N+]=NCC(Cc1ccccc1)N1CCN(Cc2ccccc2)CCC1=O` (stereo unspecified), the OD600 absorbance is reported as 0.705 (inactive). With `Cc1cccc(NC(=S)Nc2ccc3cn[nH]c3c2)c1` the OD600 absorbance was 0.655 (inactive). For `CCOC(=O)c1ccc(-c2ccc(C=NNC(=O)CN(c3ccccc3Cl)S(C)(=O)=O)o2)cc1`, the OD600 absorbance was 0.728 (inactive). With `COc1ccc(S(=O)(=O)ON=C2CCCc3ccccc32)cc1` the OD600 absorbance was 0.751 (inactive). For `Cc1nn(-c2ccccc2)c(C)c1C=NNC(=O)c1cc(-c2cccs2)[nH]n1`, the OD600 absorbance was 0.602 (inactive). With `COc1ccc(C(=O)NN=Cc2ccc(OC)c(CN3CCCc4ccccc43)c2)cc1` the OD600 absorbance was 0.733 (inactive). With `O=C(/C=C/c1ccc([N+](=O)[O-])o1)NNC(=O)c1ccc(F)cc1` the OD600 absorbance was 0.428 (active). In the case of `CCOc1ccccc1C(=O)NN=Cc1coc2ccc(Cl)cc2c1=O`, the OD600 absorbance is reported as 0.656 (inactive). For `CCOC(=O)C1C2COc3cc(OC)ccc3C2N2C(=O)N(c3ccc(C(F)(F)F)cc3)C(=O)[C@@]12C` (stereo partly specified), the OD600 absorbance was 0.696 (inactive) and 0.712 (inactive). In the case of `Cc1nnc(NCCO)c2ccccc12`, the OD600 absorbance is reported as 0.66 (inactive). With `CCN(CC)C(=O)c1[nH]cnc1C(=O)NC(Cc1ccccc1)C(=O)OC(C)(C)C` (stereo unspecified) the OD600 absorbance was 0.689 (inactive). For `Oc1c(CN2CCN(c3ccc(F)cc3)CC2)cc(Cl)c2cccnc12`, the OD600 absorbance was 0.332 (active). With `FC(F)(F)c1cccc(NC(=S)Nc2cccc(Cl)c2)c1` the OD600 absorbance was 0.501 (active). For `CCc1ccc(C=NNC(=O)Cc2ccc(OC)c(OC)c2)s1`, the OD600 absorbance was 0.627 (inactive). In the case of `C=C[C@]1(C)CC(OC(=O)CSCCN(CC)CC)[C@]2(C)C(C)CC[C@]3(CCC(=O)C32)C(C)C1O` (stereo partly specified), the OD600 absorbance is reported as 0.499 (inactive) and 0.432 (active). In the case of `O=[N+]([O-])c1cccc(C=NN2CCN(c3ccccn3)CC2)c1`, the OD600 absorbance is reported as 0.693 (inactive). For `C#CCOc1ccc(C=NNC(=O)c2cccnc2)cc1OCC`, the OD600 absorbance was 0.679 (inactive). In the case of `Cc1ccc(CN(Cc2cccnc2)C(=S)Nc2cccc(Cl)c2C)cc1`, the OD600 absorbance is reported as 0.672 (inactive). In the case of `CC(=NNc1nnc(C)c(=O)[nH]1)C(=O)O`, the OD600 absorbance is reported as 0.72 (inactive). With `Cc1cccc(C)c1NC(=S)N(Cc1cccnc1)Cc1ccccc1Cl` the OD600 absorbance was 0.706 (inactive). In the case of `O=C(O)COc1ccc(C=NNC(=O)c2cccc3ccccc23)cc1`, the OD600 absorbance is reported as 0.692 (inactive). With `COc1cccc(C=NNc2nc3ccccc3n3cnnc23)c1` the OD600 absorbance was 0.749 (inactive). With `CCn1c(C)nc2cc(C(=O)NN=C(C)c3ccc(N4CCOCC4)cc3)ccc21` the OD600 absorbance was 0.666 (inactive). In the case of `Cc1c(Cl)cccc1NC(=S)N(Cc1ccccc1)Cc1cccnc1`, the OD600 absorbance is reported as 0.58 (active). For `COc1cc(C=NNC(=O)c2ccc3nc[nH]c3c2)ccc1O`, the OD600 absorbance was 0.686 (inactive). In the case of `CC(C=NNC(=O)c1ccc2c(c1)OCO2)c1ccccc1` (stereo unspecified), the OD600 absorbance is reported as 0.695 (inactive). With `Cc1ccc(C=NNC(=O)Cn2cnc3ccccc32)o1` the OD600 absorbance was 0.676 (inactive). In the case of `CCCCCCn1cc(C(=O)O)c(=O)c2cc(F)c(N3CCCCC3)cc21`, the OD600 absorbance is reported as 0.628 (inactive). With `COc1ccc(C2C=CCN(S(=O)(=O)C=Cc3ccccc3)C(Cc3ccccc3)C(=O)N2Cc2ccc(F)cc2)cc1` (stereo unspecified) the OD600 absorbance was 0.733 (inactive).
